Measurements reported in PubChem BioAssay (NCI).
Several values for one entry are separate records, joined by “and”; a condition that tells them apart may be missing. Equal values may be shown once. Compounds without any hit were thinned out: in the full panel of roughly 79,000, 15% have a hit. Activity calls are given as the source filed them. Cut-off read from the data, not from the text of the source: active = growth inhibition above about 70%; inactive = the rest.

Assay: NCI Yeast Anticancer Drug Screen. Data for the rad50 strain (AID 155);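 note: 0% = growth of vehicle-only cultures of the same strain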
Conditions: S. cerevisiae rad50 strain growth inhibition, stronger effect = higher value; at 50.0 µM unless noted
Method in brief: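 Inhibition values express reduced yeast growth in compound-treated cultures relative to vehicle-treated controls.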

SMILES	growth inhibition
CC(=O)[C@@]1(O)CC[C@H]2[C@@H]3CC[C@@H]4C[C@H](O)CC[C@]4(C)[C@H]3[C@H](O)C[C@@]21C	-9.8% (inactive)
COc1ccc(C2CC(=O)N(c3ncccn3)C(=O)C2)cc1	14.5% (inactive)
CC1(C)CC2(Nc3ccccc3N2)C2=C(O1)C(=O)OC2	9.45% (inactive)
C[n+]1cccc(C#N)c1	6.55% (inactive) and 5.2% (inactive)
CCCc1cc(Cl)ccc1OCC(=O)O	32.4% (inactive)
C1CSCCSS[C@@H]2CCCCC2SC1 (stereo partly specified)	-12.8% (inactive)
Cn1cc(C(=O)c2ccccc2)cc(C(=O)c2ccccc2)c1=O	-3.05% (inactive)
NC(=O)C1CC2(c3ccccn3)c3ccccc3C1c1ccccc12 (stereo unspecified)	-0.1% (inactive)
O=S(=O)(Cc1nc2ccccc2[nH]1)Cc1nc2ccccc2[nH]1	-3.4% (inactive)
N#Cc1cccc2c1Nc1ccccc1S2	-9.75% (inactive)
CSc1nc(NC2OC(COC(C)=O)C(OC(C)=O)C(OC(C)=O)C2OC(C)=O)c(N=CC=Nc2c(NC3OC(COC(C)=O)C(OC(C)=O)C(OC(C)=O)C3OC(C)=O)nc(SC)[nH]c2=O)c(=O)[nH]1 (stereo unspecified)	-13.8% (inactive)
NCCCc1nonc1C(=O)O	-15.2% (inactive)
C[N+]1(Cc2csc(-c3ccc(Cl)cc3)n2)CCOCC1	3.15% (inactive)
COC(=O)c1ccccc1CC1Cc2ccc3c(c2C1=O)CCCC3 (stereo unspecified)	-1.35% (inactive)
O=C(O)C[N-]CC(=O)O.OO.[O]=[V]	-16.9% (inactive)
N#Cc1nc(C2CC2)oc1N	-18.7% (inactive)
c1ccc(OC2=NC3=S(S2)SC(Oc2ccccc2)=N3)cc1	43.2% (inactive)
CC(=O)CC(=O)Nc1nc2ccccc2s1	-4.45% (inactive)
CCOc1nc(=O)n(C2OC(CO)C(O)C2O)s1 (stereo unspecified)	26.4% (inactive)
CC1CCC(c2ccccc2)(c2ccccc2)C1=O (stereo unspecified)	11.8% (inactive)
CCCOC(=O)c1ccc([N+](=O)[O-])cc1	16.4% (inactive)

Assay: NCI Yeast Anticancer Drug Screen. Data for the mec2-1 strain (AID 157)
Conditions: S. cerevisiae mec2-1 strain, stronger effect = higher value; at 50.0 µM unless noted
Method in brief: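 Growth inhibition is read against vehicle-treated controls after compound exposure of the mec2-1 yeast strain, which is defective in DNA damage repair or cell cycle control.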

SMILES	growth inhibition
COc1ccc(/C=C2\N=C3N(Cc4ccccc4)C=C(N)N3C2=O)cc1	-6.1% (inactive)
O=C1CC(c2ccccc2)n2c(nc3ccccc32)N1 (stereo unspecified)	1.85% (inactive)
C#CC(C)(O)CCC(C)C (stereo unspecified)	-16.1% (inactive)
Clc1ccc(OCC(COc2ccccc2)Oc2nc(-c3ccccc3)nc(-c3ccccc3)n2)cc1 (stereo unspecified)	2.25% (inactive)
c1ccc(C(=NN=C(c2ccccc2)c2ccccc2)c2ccccc2)cc1	23.9% (inactive)
CCCCCCN1COCC(COc2ccc(Cl)cc2)OC1 (stereo unspecified)	18.8% (inactive)
O=[N+]([O-])c1ccc(CS(=O)Cc2ccccc2)cc1 (stereo unspecified)	-18.6% (inactive)
COc1ccc(NS(=O)c2ccccc2)cc1 (stereo unspecified)	1.2% (inactive)
Cc1ccccc1C(=O)NC(O)(C(F)(F)F)C(F)(F)F	10.2% (inactive)
CC(O)CCC(=O)c1nc2ccccc2s1 (stereo unspecified)	19.2% (inactive)
CCOC(=O)c1c[nH]n(-c2ccccc2)c1=O	-3.95% (inactive)
Nc1c(Cl)ncnc1Nc1ccc(CCO)cc1	-9.25% (inactive)
CC(N)C(=O)NO (stereo unspecified)	-24.6% (inactive)
CC(=O)NS(=O)(=O)c1ccc(NC(=O)/C=C/C(=O)O)cc1	-15.7% (inactive) and -18.1% (inactive)
Nc1nc(=O)[nH]c(=O)[nH]1	-0.4% (inactive)
O=C1CCCCC(=O)Nc2ccccc2N1	-15.8% (inactive)
NCc1ccc(F)cc1	-10.7% (inactive)
CC1(C)N=C(C(N)=O)c2ncn(Cc3ccccc3)c2N1	-32.6% (inactive)
C(=Nc1cccnc1)c1ccc(C=Nc2cccnc2)cc1	37.5% (inactive)
CC(=O)[C@@]1(O)CC[C@H]2[C@@H]3CC[C@@H]4C[C@H](O)CC[C@]4(C)[C@H]3[C@H](O)C[C@@]21C	-3.7% (inactive)

SMILES	growth inhibition
COc1ccc(C2CC(=O)N(c3ncccn3)C(=O)C2)cc1	8.4% (inactive)
CC1(C)CC2(Nc3ccccc3N2)C2=C(O1)C(=O)OC2	-8.25% (inactive)
C[n+]1cccc(C#N)c1	4.6% (inactive) and -7.45% (inactive)
CCCc1cc(Cl)ccc1OCC(=O)O	18.9% (inactive)
C1CSCCSS[C@@H]2CCCCC2SC1 (stereo partly specified)	-25.1% (inactive)
Cn1cc(C(=O)c2ccccc2)cc(C(=O)c2ccccc2)c1=O	-12.1% (inactive)
NC(=O)C1CC2(c3ccccn3)c3ccccc3C1c1ccccc12 (stereo unspecified)	7.6% (inactive)
O=S(=O)(Cc1nc2ccccc2[nH]1)Cc1nc2ccccc2[nH]1	4.25% (inactive)
N#Cc1cccc2c1Nc1ccccc1S2	-21.8% (inactive)
CSc1nc(NC2OC(COC(C)=O)C(OC(C)=O)C(OC(C)=O)C2OC(C)=O)c(N=CC=Nc2c(NC3OC(COC(C)=O)C(OC(C)=O)C(OC(C)=O)C3OC(C)=O)nc(SC)[nH]c2=O)c(=O)[nH]1 (stereo unspecified)	-17.7% (inactive)
NCCCc1nonc1C(=O)O	-39.4% (inactive)
C[N+]1(Cc2csc(-c3ccc(Cl)cc3)n2)CCOCC1	-25.6% (inactive)
COC(=O)c1ccccc1CC1Cc2ccc3c(c2C1=O)CCCC3 (stereo unspecified)	-65.7% (inactive)
O=C(O)C[N-]CC(=O)O.OO.[O]=[V]	1.5% (inactive)
N#Cc1nc(C2CC2)oc1N	-2.65% (inactive)
c1ccc(OC2=NC3=S(S2)SC(Oc2ccccc2)=N3)cc1	-4.15% (inactive)
CC(=O)CC(=O)Nc1nc2ccccc2s1	2.65% (inactive)
CCOc1nc(=O)n(C2OC(CO)C(O)C2O)s1 (stereo unspecified)	-1.35% (inactive)
CC1CCC(c2ccccc2)(c2ccccc2)C1=O (stereo unspecified)	-1.8% (inactive)
CCCOC(=O)c1ccc([N+](=O)[O-])cc1	4.2% (inactive)
